Our source for the inhibition values is PubChem BioAssay AID504462 (Sanford-Burnham Center for Chemical Genomics, 2011).

The whole screen tested about 340,000 compounds, of which about 1,700 (0.5%) were called active. Rule as the data show it: active = inhibition above about 40%; inactive = the rest. This excerpt belongs to a sample that is enriched for actives.

The target of this experiment is Cysteine protease ATG4B (Homo sapiens) (UniProt Q9Y4P1). The experiment is described as follows: blockers of ATG4B cysteine protease activity – biochemical, fluorescence, uHTS, primary screen (AID 504462). The note with it: ATG4B cleavage of LC3-PLA2, NBD-HPC fluorescence, 1 h; at 8.33 µM; stronger effect = higher value.
Chain of Cysteine protease ATG4B (Homo sapiens) (Q9Y4P1 whole entry, looked up): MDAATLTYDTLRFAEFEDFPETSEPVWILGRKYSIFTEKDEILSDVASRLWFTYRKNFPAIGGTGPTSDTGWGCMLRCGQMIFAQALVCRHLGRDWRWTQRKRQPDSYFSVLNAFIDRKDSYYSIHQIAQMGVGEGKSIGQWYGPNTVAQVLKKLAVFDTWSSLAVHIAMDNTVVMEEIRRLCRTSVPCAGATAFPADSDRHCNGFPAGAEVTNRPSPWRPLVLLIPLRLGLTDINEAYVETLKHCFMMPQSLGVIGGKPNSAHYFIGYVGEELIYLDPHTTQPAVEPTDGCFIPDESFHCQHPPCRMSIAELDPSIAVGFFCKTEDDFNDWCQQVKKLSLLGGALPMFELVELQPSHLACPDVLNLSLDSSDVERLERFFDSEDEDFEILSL
For the compound `CCN1CCN(C(=O)Cc2coc3cc(C)cc(C)c23)CC1`, the inhibition (usually the drop in the measured response relative to a control, in per cent) was -5.73% (inactive). For `Cc1cc(OCc2cc(C(=O)O)oc2C)c2c3c(c(=O)oc2c1)CCCC3` the value was 48.7% (active); for `CCOC(=O)C1(CCc2ccccc2)CCN(Cc2ccco2)CC1`, -6.2% (inactive). With `CC(Cc1ccccc1)NCCC(c1ccccc1)c1ccccc1` (stereo not given) the figure was -1.23% (inactive); with `COC(=O)COc1cc(C)cc2oc(=O)c3c(c12)CCCC3`, -8.24% (inactive).
